The source of these data is PubChem BioAssay AID504660 (National Center for Advancing Translational Sciences (NCATS), 2011).

Values joined by “and” are separate entries in the source; they are usually repeats but may differ in a detail not shown here. Equal entries are not always repeated. Among all 360,000 compounds or so, about 3,700 (1%) were called active. Cut-off read from the data, not from the text of the source: active = activation above about 30%; inactive = the rest. The sample as a whole holds a higher share of actives than the screen did. More than one record can exist for a structure, and the calls need not agree.

The target of the assay is D(1A) dopamine receptor (Homo sapiens) (UniProt P21728). The assay can be described thus: Allosteric Agonists of the Human D1 Dopamine Receptor: qHTS. Note: 0% is about no effect. The settings on record: HEK293 T-REx D1 cells, calcium flux, agonist mode; at 2 µM; stronger effect = higher value. In outline: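 Inducible HEK293 T-REx D1 cells, force-coupled to calcium signalling, were plated at 4000 cells/well with tetracycline and held overnight at 30 C. After no-wash calcium dye loading, compound-evoked calcium rise over 180 s flagged agonists.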
D(1A) dopamine receptor (Homo sapiens), sequence (P21728 whole entry, looked up): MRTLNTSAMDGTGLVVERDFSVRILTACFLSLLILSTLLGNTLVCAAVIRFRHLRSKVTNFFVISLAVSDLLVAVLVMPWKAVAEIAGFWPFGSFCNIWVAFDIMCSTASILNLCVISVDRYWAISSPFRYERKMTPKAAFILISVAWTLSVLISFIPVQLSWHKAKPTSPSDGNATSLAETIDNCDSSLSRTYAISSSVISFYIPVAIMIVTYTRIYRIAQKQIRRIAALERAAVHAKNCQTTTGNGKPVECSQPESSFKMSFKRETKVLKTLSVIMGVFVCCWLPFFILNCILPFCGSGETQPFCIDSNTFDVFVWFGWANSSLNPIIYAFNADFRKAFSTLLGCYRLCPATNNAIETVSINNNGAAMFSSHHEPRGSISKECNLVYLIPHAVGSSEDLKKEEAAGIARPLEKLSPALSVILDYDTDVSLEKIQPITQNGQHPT
Consider `CCCCN(CCCNC(=O)c1cc(Nc2ccccc2OC)nc2ccccc12)c1ccccc1`, for which the activation is 0.606% (inactive).
The result for `COc1cc(OC)cc(C(=O)Nc2cc3nn(-c4ccccc4)nc3cc2Cl)c1` reads 0.0669% (inactive); that for `CCc1cccc(C)c1Nc1c(-c2ccc(N(C)C)cc2)nc2ncccn12`, 51.7% (active); that for `Cc1ccc(Nc2c(-c3ccc(C)cc3)nc3cnccn23)cc1`, 3.9% (inactive).
For `Nc1ccccc1Sc1cc(Cl)nnc1Cl`, the activation is 0.62% (inactive).
Consider `CC1=C(C(=O)OCC(C)C)C(c2ccc(OCc3ccccc3)cc2)N2C(=O)CCSC2=N1` (configuration not stated), for which the activation is 13.9% (inactive).
In the case of `CC(=O)c1cccc(NC(=O)CSc2nc3c(c(=O)[nH]2)CCC3)c1`, the activation is 1.96% (inactive).
The result for `O=C(CSc1ncc(CO)n1Cc1ccc(Cl)cc1)NCc1ccc(F)cc1` reads -0.41% (inactive); that for `CCOC(=O)c1cc2c(=O)n3ccccc3nc2n(CC2CCCO2)c1=NC(=O)c1ccc(C(C)(C)C)cc1` (configuration not stated), 2.73% (inactive).
The result for `CCn1c(=O)c(=O)n(CC)c2cc(N3CCCCC3)c(NC(=O)c3cccc(F)c3)cc21` reads -0.479% (inactive); that for `COc1cc(/C=C(\C#N)c2nc3c(s2)CC(C)CC3)ccc1O` (configuration not stated), 35.8% (active); that for `Fc1ccccc1Cn1cnc(NC(=S)NCCc2ccccc2)n1`, 1.4% (inactive).
For the compound `O=S(=O)(NC1CC1)c1ccc2c3c(cccc13)CC2`, the activation is 2.42% (inactive).
The result for `CN(C)c1ccc(C(=O)NCC(=O)OC(C(=O)Nc2cc(C(F)(F)F)ccc2Cl)c2ccccc2)cc1` (configuration not stated) reads 1.69% (inactive).
Regarding `CC(C)c1ccc(Cn2c(COc3ccccc3)nc3ccccc32)cc1`, the activation is 32.7% (active).
Regarding `Cc1oc(-c2ccccc2)nc1Cn1c(SCc2cccc(C(F)(F)F)c2)nc2cccnc21`, the activation is 3.89% (inactive).
The result for `Cc1cc(C)cc(NC(=O)C2CCCN2S(=O)(=O)c2cccc3cccnc23)c1` (configuration not stated) reads 34.7% (active).
The result for `CC(C)(C)c1ccc(Oc2ccc(N)cc2)cc1` reads 5.93% (inactive); that for `O=C(c1ccc(Cl)cc1)n1cnc2ccccc21`, 1.83% (inactive).
As for `COc1ccccc1OCCNCC(O)COc1cccc2[nH]c3ccccc3c12` (configuration not stated), the activation was 17.7% (inactive) and 34% (active).
Turning to `Cc1cccc(NC(=O)Cn2c(=O)n(Cc3ccccc3)c(=O)c3c(C)c(C)sc32)c1`, the activation is 1.32% (inactive).
On to `Cc1nn(CCOc2ccccc2)c(=O)n1-c1ccccc1F`, for which the activation was 1.91% (inactive).
The result for `O=C(CSc1ccc([N+](=O)[O-])cn1)Nc1ccc(N2CCOCC2)cc1` reads 0.916% (inactive); that for `COc1ccc(CC(=O)Nc2nnc3n2CCS3)cc1OC`, 1.78% (inactive).
The result for `COc1cc(NC(=O)NCC2CCN(Cc3ccc(C)cc3)CC2)cc(OC)c1OC` reads 2.18% (inactive) and 0.967% (inactive); that for `CN1CCN(C2(CNC(=O)COc3ccc(C(C)(C)C)cc3)CCCCC2)CC1`, 42.8% (active); that for `CC1(c2ccc(Cl)cc2Cl)NC(=O)N(CC(=O)Nc2cccnc2Cl)C1=O` (configuration not stated), 3.86% (inactive).
`COc1cc(NC(=O)c2ccccc2NS(=O)(=O)c2ccc(Cl)s2)cc(OC)c1`: the activation was 32.7% (active).
On to `COc1ccccc1CNC(=O)c1ccc(CS(=O)c2ccccc2Cl)o1` (configuration not stated), for which the activation is 6.51% (inactive).
The result for `O=C(NC(=S)N1CCc2ccccc21)c1ccco1` reads 1.7% (inactive); that for `Fc1ccccc1CCNc1nnnn1-c1ccccc1`, 5.56% (inactive); that for `Cc1ccc(Cl)cc1NC(=O)C(C)n1nnc2sc(-c3ccccc3)cc2c1=O` (configuration not stated), -0.45% (inactive).
Consider `CCOc1cccc2c1N[C@@H](c1ccc(C(=O)O)cc1)[C@H]1CC=C[C@@H]21`, for which the activation is 7.61% (inactive).
The result for `COc1ccccc1CNC(=O)C(=O)NCC(c1cccs1)S(=O)(=O)c1cccs1` (configuration not stated) reads 7.48% (inactive); that for `CCCCCCc1cc2cc(-c3nnc(-c4ccccc4)o3)c(=O)oc2cc1O`, 297% (active); that for `O=C(CNC(=O)c1ccc(Cl)c(C(F)(F)F)c1)OC(C(=O)Nc1cc(C(F)(F)F)ccc1Cl)c1ccccc1` (configuration not stated), 15.3% (inactive).
The result for `CCOc1ccc(Cn2nnc(C(=O)Nc3ccc(OC)cc3OC)c2N)cc1` reads 6.39% (inactive).
The result for `COc1ccc(-c2nc(CN3CCC(C(=O)NCc4ccccc4)CC3)c(C)o2)cc1OC` reads -1.51% (inactive); that for `O=C(CCc1ccccc1)Nc1ccc(NC(=O)C2CC2)nc1`, 5.75% (inactive); that for `CCCCN(CC)C(=O)c1ccc2c(c1)OCO2`, 4.54% (inactive).
Consider `Cc1ccccc1NC(=O)CSC1=NCCN1`, for which the activation was 1.9% (inactive).
Take `C/C(=N\NC(=O)CNC(=O)C(c1ccccc1)c1ccccc1)c1ccc(C)cc1`: the activation was 0.588% (inactive).
For the compound `COc1cc(OC)c(NC(=O)C2CCCN2C(=O)OCc2ccccc2)cc1Cl` (configuration not stated), the activation was -0.285% (inactive).
The result for `CCOC(=O)c1oc2ccc(S(=O)(=O)n3nc(-c4ccccc4OC)cc3N)cc2c1C` reads 4.93% (inactive).
Take `COc1ccc(OCC(O)CNCCNc2nccc(C(F)(F)F)n2)cc1` (configuration not stated): the activation was 1.81% (inactive).
With `CCCn1c(C)cc(/C=C(\C#N)C(=O)OCC(=O)N(C)c2c(N)n(Cc3ccccc3)c(=O)[nH]c2=O)c1C`, the activation is 1.98% (inactive).
As for `CCOC(=O)c1c(C)oc2nc(C)nc(N(CC(C)C)CC(C)C)c12`, the activation is 5.8% (inactive).
For `Cc1ccc2nsnc2c1NC(=O)c1ccccc1[N+](=O)[O-]`, the activation is 6.33% (inactive).
The result for `COc1ccc(CNc2nc(-c3ccc(Cl)cc3)cc(C(F)(F)F)n2)cc1` reads 41.5% (active); that for `CCC(=O)N1CCc2cc(S(=O)(=O)NC(Cc3ccccc3)C(=O)NCc3ccccc3)ccc21` (configuration not stated), 0.429% (inactive); that for `CCCN1C(=O)C(Cc2nc3ccccc3c(=O)n2-c2ccccc2)c2cc(C)ccc21` (configuration not stated), 5.26% (inactive) and 5.84% (inactive).
The result for `N#C/C(=C\c1ccccc1F)c1nc2ccccc2c(=O)[nH]1` reads 6.41% (inactive).
The result for `Cc1cccc(NC(=O)c2ccc3nc(C(C)C)oc3c2)c1C` reads 2.14% (inactive); that for `Cc1cc(C)c(S(=O)(=O)N2CCC(C(=O)OCc3c(C)noc3C)CC2)c(C)c1`, 45.3% (active).
On to `CN(C)CCCNC(=O)/C=C/c1ccc(OCc2c(F)cccc2Cl)cc1`, for which the activation is 20.4% (inactive).
With `CCOC(=O)c1c(C)[nH]c(CCC(=O)Nc2ccc(OC)c(OC)c2)c1C`, the activation is -0.109% (inactive).
The result for `COc1ccc(CN2CCN(Cc3ccc(OC)c(OC)c3OC)CC2)cc1` reads 1.73% (inactive).
